From PubChem BioAssay AID485358 (National Center for Advancing Translational Sciences (NCATS), 2010) come the findings set out here.

Molecules are shown by their SMILES. Among all 340,000 compounds or so, about 1,800 (0.53%) were called active.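 How the source made its calls: active means activation over 3 SD above normal in the single-dose calcium agonist read (cut at about 30% in these data); inactive means the rest.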 Only a selection was taken, and actives are over-represented in it overall.

D(2) dopamine receptor (Homo sapiens), sequence (P14416 whole entry, looked up): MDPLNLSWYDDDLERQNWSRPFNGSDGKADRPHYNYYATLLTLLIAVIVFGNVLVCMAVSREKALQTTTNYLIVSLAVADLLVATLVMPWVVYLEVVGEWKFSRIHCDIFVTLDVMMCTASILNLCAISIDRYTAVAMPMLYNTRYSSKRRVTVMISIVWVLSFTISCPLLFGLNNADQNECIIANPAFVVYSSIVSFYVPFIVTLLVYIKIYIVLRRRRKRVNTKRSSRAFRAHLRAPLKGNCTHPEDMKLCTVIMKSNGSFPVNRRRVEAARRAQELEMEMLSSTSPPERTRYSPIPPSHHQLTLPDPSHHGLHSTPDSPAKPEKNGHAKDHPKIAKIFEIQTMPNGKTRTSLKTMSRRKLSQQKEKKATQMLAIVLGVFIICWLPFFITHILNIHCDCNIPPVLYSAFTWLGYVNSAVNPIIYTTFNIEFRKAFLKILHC

The assay has as its target D(2) dopamine receptor (Homo sapiens) (UniProt P14416). The experiment in a line: HTS Assay for Allosteric Agonists of the Human D2 Dopamine Receptor: Primary Screen for Agonists. Further: 0% is about no effect. Conditions: HEK293 T-REx D2 cells, calcium flux agonist mode; at 2 µM; hits give high values. In outline:
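Agonism is scored from calcium flux in a force-coupled, inducible HEK293 cell line expressing D2, read kinetically for 180 s after compound addition against dopamine controls.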
(Calcium flux is commonly read through the fluorescence of an indicator in the cells.)
As to `CCOc1ccc(/C=C(\C#N)c2nc3ccccc3c(=O)[nH]2)cc1OC`, the activation is -1.7% (inactive). Regarding `Cc1ccc(NC(=O)O/N=C/c2cccc([N+](=O)[O-])c2)cc1`, the activation is 1.09% (inactive). To `Cc1cc(OC(C)C(=O)Nc2sc3c(c2C(N)=O)CCCC3)ccc1Cl` (stereo unspecified) belongs -0.192% (inactive); to `Oc1ccc(CN2CCN(c3ncccn3)CC2)cc1`, 84.4% (active). To `O=C1c2cccc3c([N+](=O)[O-])ccc(c23)C(=O)N1CC1CCCO1` (stereo unspecified) belongs 3% (inactive); to `Cn1ccc2cc(S(=O)(=O)N3CCCC(C(=O)NCc4ccccc4F)C3)ccc21` (stereo unspecified), -0.715% (inactive). To `CC(C)OP(=O)(OC(C)C)C(Nc1ccccc1)c1cccc([N+](=O)[O-])c1` (stereo unspecified) belongs -2.16% (inactive); to `OCC1(Cc2ccccc2)CCN(Cc2cc3ccccc3o2)CC1`, 58.8% (active); to `O=C(CC1C(=O)NCCN1C(=O)c1ccc([N+](=O)[O-])cc1)Nc1cccc(Cl)c1` (stereo unspecified), -0.121% (inactive). Regarding `Cc1cccn2c(=O)c(/C=C(\C#N)C(N)=O)c(N3CCCCCC3)nc12`, the activation is -0.181% (inactive). With `CCOc1cc2[nH]c(=S)n(CCN3CCCCC3C)c(=O)c2cc1OCC` (stereo unspecified) the figure was 30.2% (active); with `COc1cc(C(=O)N2CCN(c3ccc(Nc4ccc(C)cc4)nn3)CC2)cc(OC)c1OC`, -0.205% (inactive); with `Cc1ccc(-n2c(=O)c3cccnc3n2CC(=O)NCc2ccc(F)cc2)cc1C`, 0.0353% (inactive). With `Cc1ccccc1Nc1nc(N)nc(CN2CCN(c3ccccn3)CC2)n1` the figure was 38.5% (active); with `O=C(NCc1ccccc1)C1CCN(S(=O)(=O)c2ccc3[nH]c(=O)ccc3c2)CC1`, -1.06% (inactive). With `Cc1ccccc1C(=O)N(Cc1ccc(N(C)C)cc1)CC1CCCO1` (stereo unspecified), the activation was -0.0491% (inactive). With `COc1ccc(N2CCN(Cc3cc(=O)oc4ccc5ccccc5c34)CC2)cc1` the figure was 48.7% (active). Take `Cn1nnnc1SCCCNCc1ccc(Cl)cc1`: the activation was 0.973% (inactive).

With `COc1ccc(CCNC(=O)c2cc(=O)c3c(C)cc(C)cc3o2)cc1OC`, the activation was -0.676% (inactive). To `CC(C)CCN1CCN(Cc2ccc(C(F)(F)F)cc2)CC1CCO` (stereo unspecified) belongs -0.55% (inactive); to `O=C(NCCc1c[nH]c2ccccc12)C1CCN(Cc2ccc(Br)cc2)CC1`, -0.253% (inactive). Turning to `CCN(CCCNC(=O)c1ccc2c(c1)NC(=O)CN2C)c1cccc(C)c1`, the activation is 37.3% (active). `Cc1ccc(-c2cn3c(n2)sc2cc(C(=O)NCCCc4ccccc4)ccc23)cc1`: the activation was 1.23% (inactive). As for `Cc1cccc(-c2nnc(SCC(=O)N3CCCc4ccccc43)o2)c1`, the activation was -1.45% (inactive). As for `Cc1cc(=O)oc2cc(OCCC[n+]3ccccc3)ccc12`, the activation is 0.774% (inactive). To `CCSc1nnc2c(n1)OC(c1ccc(OCC(=O)O)cc1)Nc1ccccc1-2` (stereo unspecified) belongs -0.918% (inactive); to `CC(=C1C(=O)c2ccccc2C1=O)N1CCN(c2ccccn2)CC1`, 62.2% (active); to `Cc1ccc(C)c(N2CCN(c3ccc4cc(S(=O)(=O)N5CCC(C)CC5)ccc4n3)CC2)c1`, 0.192% (inactive). In the case of `O=C(CSc1n[nH]c(=O)n1-c1ccccc1)Nc1ccccc1C(F)(F)F`, the activation is 0.222% (inactive). Take `CC(C)(C)OC(=O)NCCCCCC(=O)N/N=C/c1coc2ccccc2c1=O`: the activation is 0% (inactive). For `CC(C)c1ccc(OCC(O)Cn2cnc3ccccc32)cc1` (stereo unspecified), the activation was 1.03% (inactive).

As for `CC(C)CCN1CCN(C/C=C/c2ccco2)CC1CCO` (stereo unspecified), the activation was -3.43% (inactive). With `O=CN1CCN(C(=O)c2ccc(Br)o2)CC1` the figure was 0.34% (inactive); with `Cc1ccc(C)c(N2CCN(C(=O)Cn3nc(C)c4sc5ccccc5c4c3=O)CC2)c1`, -0.843% (inactive). Regarding `CCc1ccc(CN(Cc2ccco2)C(=O)c2ccccc2Cl)cc1`, the activation was 0.564% (inactive).

Take `CC(C)OC(=O)C(C#N)c1nc2ccccc2nc1N1CCN(Cc2ccccc2)CC1` (stereo unspecified): the activation was 0.138% (inactive).

As to `Fc1ccc2[nH]c3c(N4CCN(Cc5ccc6c(c5)OCO6)CC4)ncnc3c2c1`, the activation is 35.9% (active).

With `CCO[C@@H]1OC(C(=O)NCc2nc3ccccc3[nH]2)=C[C@H](C2CCCCC2)[C@H]1CCCO`, the activation was -0.239% (inactive). With `Cc1cc(NC(=O)CSc2ncc(C(=O)Nc3ccc(Cl)cc3)c(=O)n2C)no1` the figure was 0.675% (inactive); with `N#Cc1ccsc1NC(=O)CN1CCN(S(=O)(=O)c2cc(Cl)ccc2Cl)CC1`, 3.35% (inactive). With `Cc1cc(C)cc(NC(=O)Cn2nc(N3CCN(c4ccccc4)CC3)ccc2=O)c1` the figure was 0.0127% (inactive); with `COc1ccc2c(CN3CCN(S(=O)(=O)c4cccs4)CC3)cc(=O)oc2c1`, 1.59% (inactive). To `O=C(CC1NCCNC1=O)Nc1cc(Cl)cc(Cl)c1` (stereo unspecified) belongs -0.701% (inactive); to `CCc1ccc(CN(Cc2ccco2)C(=O)COc2ccc(Cl)c(C)c2)cc1`, 3.85% (inactive); to `COc1cccc(CNc2nccn(-c3ccc(OC)c(OC)c3)c2=O)c1`, 0.433% (inactive). Take `O=C(Nc1cc(-c2nc3ccccc3o2)ccc1Cl)c1cc([N+](=O)[O-])ccc1N1CCOCC1`: the activation was -0.175% (inactive). With `Cc1cccc(CC(=O)N2CC(=O)Nc3ccc(F)cc3C2c2ccccc2)c1` (stereo unspecified) the figure was -0.521% (inactive); with `CCCCN1C(=O)c2[nH]nc(-c3ccccc3O)c2C1c1cccc(OCc2ccccc2)c1` (stereo unspecified), -0.42% (inactive); with `Cc1c(CCNC(=O)c2ccc(C(F)(F)F)cc2)sc2nc(-c3ccc(F)cc3)nn12`, -2.35% (inactive). As to `O=C(C(c1ccccc1)c1ccccc1)N1CCN(CC(O)COc2ccccc2)CC1` (stereo unspecified), the activation is -0.117% (inactive). Consider `O=C(CN1CCN(c2cccc(Cl)c2)CC1)Nc1ccc(S(=O)(=O)N2CCOCC2)cc1`, for which the activation is 56.5% (active).

Regarding `O=C(NCCCc1ccccc1)C1CCC(=O)N(CCc2ccc(Cl)cc2)C1` (stereo unspecified), the activation was -1.17% (inactive). With `Cc1nc(SCC(=O)N2CCN(c3ccccc3)CC2)[nH]c(=O)c1C`, the activation was 16% (inactive). For `O=C(CN1CCN(c2ncccn2)CC1)Nc1ccccc1C(F)(F)F`, the activation was 57.8% (active). On to `Cc1nc(CN2CCN(C(=O)CCc3nnc(Cc4c[nH]c5ccccc45)o3)CC2)cs1`, for which the activation was 0.942% (inactive). With `Cc1ccc(C(=O)Nc2c(C(=O)NC(C)(C)C)oc3ccccc23)cc1` the figure was 0.0939% (inactive).
